The results in this text go back to PubChem BioAssay AID1220 (Sanford-Burnham Center for Chemical Genomics, 2008).

Among all 190,000 compounds or so, about 1,300 (0.68%) were called active. Cut-off read from the data, not from the text of the source: active = inhibition above about 50%; inactive = the rest. Shown is part of a subset that was picked to be rich in actives.

The target of the experiment is Mannose-6-phosphate isomerase (Homo sapiens) (UniProt P34949). The experiment is described as follows: human PMI inhibitors, high substrate, primary screen, biochemical, fluorescence intensity, high mannose 6-phosphate (AID 1220). The settings on record: recombinant PMI enzyme, coupled fluorescence intensity; at 20 µM; active compounds read high.
Sequence of Mannose-6-phosphate isomerase (Homo sapiens) (P34949 whole entry, looked up): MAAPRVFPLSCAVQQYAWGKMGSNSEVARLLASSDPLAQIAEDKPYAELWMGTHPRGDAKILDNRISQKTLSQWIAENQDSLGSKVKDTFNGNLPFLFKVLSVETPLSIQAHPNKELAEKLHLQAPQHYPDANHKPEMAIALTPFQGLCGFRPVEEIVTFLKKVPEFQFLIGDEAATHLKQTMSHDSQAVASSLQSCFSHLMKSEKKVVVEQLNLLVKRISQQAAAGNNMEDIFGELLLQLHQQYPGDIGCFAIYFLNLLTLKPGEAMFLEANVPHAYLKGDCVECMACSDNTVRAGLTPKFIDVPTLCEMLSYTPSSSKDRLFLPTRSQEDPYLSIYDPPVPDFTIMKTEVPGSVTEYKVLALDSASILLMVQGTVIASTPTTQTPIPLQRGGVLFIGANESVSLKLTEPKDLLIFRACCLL
Turning to `CCCC1(C)NC(=O)c2ccccc2O1` (configuration not stated), the inhibition was 7.5% (inactive).

In the case of `COc1ccc(C=C2C(=O)c3ccccc3C2=O)cc1O`, the inhibition was 60.8% (active).

For the compound `CCC(=O)NC(c1ccc(OC)c(OC)c1)c1cc(Cl)c2cccnc2c1O` (configuration not stated), the inhibition is 41.1% (inactive).

In the case of `CCOc1cc(N2CCOCC2)c(OCC)cc1NC(=O)CSc1n[nH]c(N)n1`, the inhibition is 37.1% (inactive).

On to `COc1ccc2c(c1)C(=O)/C(=C/C=C/c1ccccc1)CC2`, for which the inhibition is 33.4% (inactive).

As for `FC(F)(F)C1=CC(c2ccccc2)=NCCN1`, the inhibition is 0.2% (inactive).

As to `CCCC(=O)NCCc1nc2ccccc2n1CC(=O)c1ccccc1`, the inhibition was 4.9% (inactive).

With `CC(C)c1ccc(-n2nc3ccc(N)cc3n2)cc1`, the inhibition is 55.8% (active).

For the compound `COc1cc(C2C3=C(Nc4ncnn42)c2ccccc2CC3)cc(OC)c1OC` (configuration not stated), the inhibition was 51.9% (active).

With `CNCC(C)COc1ccccc1OCc1ccccc1` (configuration not stated), the inhibition is -5.2% (inactive).

In the case of `Cc1cc(O)cc(O)c1C(=O)Cc1ccccc1`, the inhibition was -2.6% (inactive).

`O=C(O)c1ccccc1SCC(=O)N1CCc2ccccc21`: the inhibition is -1.8% (inactive).

As to `COc1ccc(Nc2nc(C)c(-c3ccccc3)s2)cc1`, the inhibition was 6.2% (inactive).

With `CCOc1ccc(NC(=S)Nc2cc(OC)c(Cl)cc2OC)cc1`, the inhibition is 24.8% (inactive).

In the case of `Cc1ccc(N=Cc2sc(O)c3ccccc23)c(C)c1`, the inhibition was 2.2% (inactive).

As for `COc1cc(CNc2ccc(O)cc2)cc(Br)c1OCc1ccccc1`, the inhibition is 49.4% (inactive).

For the compound `COc1ccc(NC(=S)Nc2ccc3nsnc3c2)cc1`, the inhibition was 47% (inactive).

Consider `O=C(Oc1cccc2c(O)cccc12)c1ccccc1`, for which the inhibition was 23.5% (inactive).

As to `Cc1cccc(OCC(=O)N/N=C\c2cn(C)c3ccccc23)c1`, the inhibition was -0.8% (inactive).

On to `O=[N+]([O-])c1ccc(C2Nc3cccc4cccc(c34)N2)cc1`, for which the inhibition is 14.6% (inactive).

`O=C(COC(=O)CCOc1ccccc1)Nc1ccc(Cl)cn1`: the inhibition is 9.2% (inactive).

Regarding `CC(=O)c1ccc(-c2cccs2)s1`, the inhibition is 0.2% (inactive).

As for `COC(=O)CSc1cc(C)nc2ccc(OC)cc12`, the inhibition is 7.7% (inactive).

Consider `N#CC1=C(N)C(C#N)(C#N)C(c2cccnc2)C2CCCC=C12` (configuration not stated), for which the inhibition was 50.3% (active).

On to `CCOC(=O)c1c(-c2ccc(C)o2)csc1NC(=O)COC(=O)c1cccs1`, for which the inhibition is 16.6% (inactive).

On to `O=C(c1ccccc1)c1cccc(NC(=O)c2ccc(Br)o2)c1`, for which the inhibition is 6.2% (inactive).

With `O=C(O)CCC(=O)Nc1ccc(C(=O)OCC(=O)c2ccc(Cl)cc2Cl)cc1`, the inhibition was 6.3% (inactive).

For the compound `CCOC(=O)C1(Cc2ccccc2C)CCCN(Cc2ccc(NC(C)=O)cc2)C1` (configuration not stated), the inhibition was -4.1% (inactive).

For the compound `COc1ccc(NC(=O)C(c2cc3c(cc2[N+](=O)[O-])OCO3)N(C)Cc2ccccc2)cc1` (configuration not stated), the inhibition was 54.8% (active).

On to `CCn1c(CNc2ccc(F)cc2)nnc1SCC(=O)N1CCCc2ccccc21`, for which the inhibition was 27.9% (inactive).

For the compound `CCN(CC)c1ccc2ccc(=O)oc2c1`, the inhibition is 3.8% (inactive).

On to `CC1=CC(C)(C)Nc2ccc(OC(=O)c3cccnc3)cc21`, for which the inhibition was 16% (inactive).

On to `CCc1cc(=O)oc2cc(C)c3c(C)coc3c12`, for which the inhibition was 4.2% (inactive).

For `Cc1ccc2[nH]c3c(=O)n(CCN4CCNCC4)cnc3c2c1`, the inhibition was 24.5% (inactive).

`Cc1ccc2cccc(Oc3ccc([N+](=O)[O-])cc3[N+](=O)[O-])c2n1`: the inhibition is 23.3% (inactive).

Take `O=C1NC(Cc2ccccc2)C(=O)N1Cc1cc([N+](=O)[O-])cc2c1OCOC2` (configuration not stated): the inhibition was -4.9% (inactive).

With `O=C(OCC(=O)N1CCCC1)c1ccccc1OCc1ccccc1`, the inhibition is 4.1% (inactive).

As to `CCc1c(C(C)S(=O)(=O)c2ccc(C)cc2)[nH]c(=O)n1-c1ccc(C)cc1` (configuration not stated), the inhibition was -35.3% (inactive).

With `O=[N+]([O-])c1ccc(C[n+]2ccc(Cc3ccccc3)cc2)cc1`, the inhibition is 31.5% (inactive).

As for `Cc1ccsc1/C=N/NC(=O)c1cc(-c2ccncc2)nc2ccccc12`, the inhibition is -9.2% (inactive).

Take `O=S(=O)(c1ccc(Br)cc1)N1CCN=C1SCc1cccnc1`: the inhibition was 0.3% (inactive).

With `Brc1ccc(-c2noc(COc3ccc4c(c3)CCC4)n2)o1`, the inhibition is 14% (inactive).

Turning to `COc1ccc(S(=O)(=O)Nc2cc3c(C(C)=O)c(C)oc3c3ccccc23)cc1`, the inhibition is -0.8% (inactive).

Regarding `CCOc1cc(NC(=S)NCCCN2CCOCC2)c(OCC)cc1NC(=O)c1ccc(C)cc1`, the inhibition was 52.6% (active).

Consider `COc1ccc(/C=C/C(=O)NC(=S)N2CCN(C)CC2)cc1`, for which the inhibition was -10.4% (inactive).

Turning to `Cc1cccc(NC2=C(NC(=O)c3ccccc3)C(=O)c3ccccc3C2=O)c1`, the inhibition is 6.2% (inactive).

As for `C=CCC1(O)C(=O)N2C(=C1C(=O)N1CCOCC1)c1ccccc1CC2(C)C` (configuration not stated), the inhibition is -1.7% (inactive).

`Cc1ccc(S(=O)(=O)c2c(N)n(NC(=O)c3ccco3)c3nc4ccccc4nc23)cc1`: the inhibition was -41.3% (inactive).

For the compound `COc1ccc(CCn2c(N)c(C(=O)NCc3ccco3)c3nc4ccccc4nc32)cc1OC`, the inhibition is 51.6% (active).

On to `CC(=O)Nc1cccc(NC(=O)CSc2ccc3nnc(CCNC(=O)c4ccccc4)n3n2)c1`, for which the inhibition is 10.1% (inactive).

For `CC1CCCN(C(=S)SCC(=O)O)C1` (configuration not stated), the inhibition is 0.2% (inactive).

For the compound `CCNc1cc(N2CCCC2)ccc1[N+](=O)[O-]`, the inhibition was 32.8% (inactive).

As for `Cc1ccc(C(=O)N/N=C/c2ccc(N3CCOCC3)cc2)c(C)c1`, the inhibition was -8% (inactive).

Turning to `CCCCn1c2nc3ccccc3nc2c2c(=O)n(CCC)cnc21`, the inhibition was 7.3% (inactive).

Take `O=C(Cn1nc(-c2ccccc2)ccc1=O)Nc1cccc(NC(=O)c2ccccn2)c1`: the inhibition was -11.7% (inactive).

On to `CC(C)(C)NS(=O)(=O)c1ccc(OCC(=O)NCCC2=CCCCC2)cc1`, for which the inhibition is 1.2% (inactive).

As for `Cc1nn(-c2ccc(F)cc2F)c2c1-c1nc(N3CCCC3)ncc1CC2`, the inhibition was 38.1% (inactive).

As to `Cc1ccc(OCCN(C)C(=O)CC2C(=O)NCCN2CC(C)(C)C)cc1` (configuration not stated), the inhibition is 41.2% (inactive).

As for `COC(=O)c1oc2ccc(OC)cc2c1N`, the inhibition is -2.9% (inactive).

With `O=C(CC1Nc2ccccc2NC1=O)NCCCN1CCCCCC1` (configuration not stated), the inhibition is 0.7% (inactive).

For `Cc1ccccc1-n1c(=O)c2ccccc2n2cnnc12`, the inhibition is 1.1% (inactive).

In the case of `CN(C)S(=O)(=O)c1cccc(N2C(=O)CC3(CCCCC3)CC2=O)c1`, the inhibition was 0.9% (inactive).

With `Clc1ccc(-c2ccc(/C=N/Nc3cc(N4CCOCC4)nc(N4CCOCC4)n3)o2)cc1`, the inhibition is 54.5% (active).

`CCCc1nc(SCC(=O)c2ccc(OC)cc2)c2c(=O)n(C)c(=O)n(C)c2n1`: the inhibition is -2.5% (inactive).

Regarding `O=[N+]([O-])c1ccc(O)c2ncccc12`, the inhibition was 9% (inactive).

`CC(C)c1cccc(C(C)C)c1NC(=O)COC(=O)c1ccc(OCC(=O)Nc2cccc(C(F)(F)F)c2)cc1`: the inhibition was 10.7% (inactive).

`Fc1ccc(NCc2cccnc2)cc1`: the inhibition is -2% (inactive).

On to `C=CCN1C(=O)c2cccc3c(Br)ccc(c23)C1=O`, for which the inhibition is 4.2% (inactive).

For `Cc1ccsc1C=Nc1ccc(O)cc1`, the inhibition was 45.3% (inactive).

Consider `Cc1[nH]n(-c2ccccc2)c(=O)c1/C=N/NC(=O)COc1ccccc1[N+](=O)[O-]`, for which the inhibition is 58.1% (active).

`Cc1cc(C)nc(NC(=O)c2cc(Br)ccc2Cl)n1`: the inhibition is -2.5% (inactive).

For the compound `O=C(CNc1ccc2ccccc2c1)N/N=C/c1ccc([N+](=O)[O-])o1`, the inhibition is 46.2% (inactive).

In the case of `CC(=O)NC(c1ccccc1)c1cc([N+](=O)[O-])c2cccnc2c1O` (configuration not stated), the inhibition is 58% (active).

For `Cc1cc(NC(=O)C23CC4CC(C2)CC(n2cnc([N+](=O)[O-])n2)(C4)C3)no1`, the inhibition was 11.1% (inactive).

In the case of `Cc1ccc(S(=O)(=O)NCC(=O)NCC(=O)OCC(=O)N2CC(=O)Nc3ccccc32)cc1C`, the inhibition is 13.9% (inactive).

In the case of `CCN(c1cccc(C)c1)C(C(=O)Nc1ccc(OC)cc1)c1cc2c(cc1[N+](=O)[O-])OCO2` (configuration not stated), the inhibition was 54.3% (active).

For `Cc1cc(NC(=O)COC(=O)C2COc3ccccc3O2)no1` (configuration not stated), the inhibition is -4.4% (inactive).

As to `CCCCOC(=O)c1ccc(Nc2ccc([N+](=O)[O-])cn2)cc1`, the inhibition is -10.3% (inactive).

Consider `CC(=O)Nc1ccc(/C=C(\C#N)C(=O)NC2CCCCC2)cc1`, for which the inhibition was 4.7% (inactive).

`CCOc1cc(NC(=S)NCCCN2CCOCC2)c(OCC)cc1NC(=O)c1cccc(F)c1`: the inhibition was 49.5% (inactive).

For `COc1ccc(/C=N/NC(=O)c2nn(-c3ccc(C)c(C)c3)c(=O)c3ccccc23)cc1`, the inhibition was 22.6% (inactive).

As to `CC1(C)Cc2c(sc3nc(-c4cc5ccccc5o4)n(N)c(=O)c23)CO1`, the inhibition is 7% (inactive).

For `COc1ccc(OCC(O)COc2ccc(OC)cc2)cc1`, the inhibition is -1.9% (inactive).

For the compound `O=CN1CCN(C(C(=O)NC2CCCC2)c2cc3c(cc2[N+](=O)[O-])OCO3)CC1` (configuration not stated), the inhibition is 31.4% (inactive).

Take `CC1CCCCC1NC(=O)CCCn1c(=S)[nH]c2ccccc2c1=O` (configuration not stated): the inhibition is -12.4% (inactive).

With `COc1cc(C2C(C#N)=C(N)OC3=C2C(=O)CCC3)c([N+](=O)[O-])cc1OC` (configuration not stated), the inhibition was 52% (active).

Take `O=C(NC(=S)N1CCCCC1)c1cccnc1`: the inhibition was -1.5% (inactive).

Take `Cc1nc2cc(N)ccc2n1-c1ccccc1`: the inhibition is 21.5% (inactive).

In the case of `CCCCCN1C=CC(=C2C(=O)c3ccccc3C2=O)C=C1`, the inhibition was -2.8% (inactive).

Regarding `CCOc1ccc(NC(c2ccccn2)c2oc(CO)cc(=O)c2O)cc1` (configuration not stated), the inhibition is 51.1% (active).

As for `Cc1cc(S(=O)(=O)NCC(C)C)ccc1OCC(=O)NCC1CCCO1` (configuration not stated), the inhibition is 15.5% (inactive).

On to `O=C(NCc1cccnc1)c1ccc(COc2ccccc2Br)o1`, for which the inhibition is 11.6% (inactive).

For the compound `O=C1C2C3C=CC(C4CC34)C2C(=O)N1/N=C/c1ccc(-c2ccc(Cl)cc2[N+](=O)[O-])o1` (configuration not stated), the inhibition is 7.4% (inactive).

Regarding `CC(=O)c1ccc(N2CCN(C(=O)c3ccc(Br)cc3)CC2)c(F)c1`, the inhibition was 55.1% (active).

On to `COC(=O)c1cn(C)c2ccc(S(=O)(=O)N3CCOCC3)cc2c1=O`, for which the inhibition was 0.8% (inactive).

For the compound `COc1ccc(S(=O)(=O)NCCOc2ccccc2)cc1-n1cnnn1`, the inhibition is 7.4% (inactive).

`COc1ccc(CC(=O)NC2CC(C)(C)NC(C)(C)C2)cc1`: the inhibition is -9% (inactive).

With `Cc1nc2c3cc(F)ccc3n(Cc3ccccc3)c2s1`, the inhibition is 32.5% (inactive).

Regarding `Cc1c(Cl)sn(-c2ccc(Cl)cc2)c1=O`, the inhibition is -4.6% (inactive).

On to `COC(=O)c1sc2ccccc2c1-n1cccc1C(=O)C(=O)Nc1ccc(C)cc1`, for which the inhibition was 4.8% (inactive).

As to `COC(=O)C(C)Sc1nc(N)c(NC(=O)c2ccco2)c(=O)[nH]1` (configuration not stated), the inhibition was 1.6% (inactive).

As for `COCc1cc(/C=N\NC(=O)COc2ccc(Cl)cc2)ccc1OC`, the inhibition was -2% (inactive).
